Test system: Trichuris muris adult worms
Test: mean motility score (Paragon pixel variance) of adult worms (arbitrary units); higher = more motile worms, i.e. less anthelmintic effect; extreme values may be limits of the assay
Details: 100 µM; 24 h
Summary of the method: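 Each drug was tested with three worms in three wells, run over three separate occasions and vehicle and positive controls included. The worms were single adult Trichuris muris from infected NOD SCID mice, held for 24 h at 37°C and 5% CO2 in 100 μL RPMI-1640 with antibiotics and drug at 100 μM (1% v/v DMSO) in 96-well plates. Motility score was derived by Paragon pixel-variance analysis of films from an automated phenotyping platform and averaged over replicate wells.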

| SMILES | mean motility score |
| --- | --- |
| C[C@@H]1C[C@H]2[C@@H]3CCC4=CC(=O)C=C[C@]4(C)[C@@]3(F)[C@@H](O)C[C@]2(C)[C@@]1(O)C(=O)CO [dexamethasone] | 1780 |
| CC[C@H]1OC(=O)[C@H](C)[C@@H](O[C@H]2C[C@@](C)(OC)[C@@H](O)[C@H](C)O2)[C@H](C)[C@@H](O[C@@H]2O[C@H](C)C[C@H](N(C)C)[C@H]2O)[C@](C)(OC)C[C@@H](C)C(=O)[C@H](C)[C@@H](O)[C@]1(C)O [clarithromycin] | 2330 |
| Cc1cc2c(s1)Nc1ccccc1N=C2N1CCN(C)CC1 [olanzapine] | 454 |
| CC(C)(C)c1nc(-c2cccc(NS(=O)(=O)c3c(F)cccc3F)c2F)c(-c2ccnc(N)n2)s1 [dabrafenib] | 6 |
| CN(C)c1nc(N(C)C)nc(N(C)C)n1 [altretamine] | 3430 |
| CCc1ccc(CCOc2ccc(CC3SC(=O)NC3=O)cc2)nc1 (stereo unspecified) [pioglitazone] | 0 |
| CC[N+](CC)(CCNC(=O)C(=O)NCC[N+](CC)(CC)Cc1ccccc1Cl)Cc1ccccc1Cl [ambenonium] | 3180 |
| NS(=O)(=O)c1cc2c(cc1Cl)NCNS2(=O)=O [hydrochlorothiazide] | 3580 |
| Nc1cc(-c2ccncc2)cnc1O [inamrinone] | 3880 |
| Cl.Cl.NCCc1c[nH]cn1 [histamine dihydrochloride] | 2750 |
| CNCc1ccc(-c2[nH]c3cc(F)cc4c3c2CCNC4=O)cc1 [rucaparib] | 1130 |
| COc1ccc(C(=O)CC(=O)c2ccc(C(C)(C)C)cc2)cc1 [avobenzone] | 3070 |
| CS(=O)(=O)c1cccc(C[C@H](NC(=O)c2c(Cl)cc3c(c2Cl)CCN(C(=O)c2ccc4ccoc4c2)C3)C(=O)O)c1 [lifitegrast] | 3490 |
| CN1CCC(=C2c3ccccc3CC(=O)c3sccc32)CC1 [ketotifen] | 2220 |
| c1ccc(CC2=NCCN2)cc1 [tolazoline] | 1230 |
| CN1CC(=O)N2[C@H](c3ccc4c(c3)OCO4)c3[nH]c4ccccc4c3C[C@@H]2C1=O [tadalafil] | 990 |
| Nc1ccc(S(=O)(=O)Nc2ccnn2-c2ccccc2)cc1 [sulfaphenazole] | 3280 |
| CCCNC(=O)NS(=O)(=O)c1ccc(Cl)cc1 [chlorpropamide] | 2860 |
| Br.CCCCCCCCCCCCCCCC[N+](C)(C)CCN(Cc1ccc(OC)cc1)c1ncccn1 [thonzonium bromide] | 0 |
| CCN(CC)CCOC(=O)c1ccc(N)cc1.Cl [procaine hydrochloride] | 3750 |
| C[C@@H](C(=O)O)c1ccc(-c2ccccc2)c(F)c1 [tarenflurbil] | 2130 |
| Cn1cnc2c(F)c(Nc3ccc(Br)cc3Cl)c(C(=O)NOCCO)cc21 [selumetinib] | 3500 |
| COc1cc2ncnc(Nc3ccc(F)c(Cl)c3)c2cc1OCCCN1CCOCC1 [gefitinib] | 1080 |
| N[C@@H](CCC(=O)O)C(=O)O [L-glutamate] | 3930 |
| Oc1ncnc2[nH]ncc12 [allopurinol] | 4000 |
| Clc1ccc2c(c1)CCc1cccnc1C2=C1CCNCC1 [desloratadine] | 930 |

| SMILES | mean motility score |
| --- | --- |
| CCCCCCCCCCC[C@@H](C[C@@H]1OC(=O)[C@H]1CCCCCC)OC(=O)[C@H](CC(C)C)NC=O [orlistat] | 3180 |
| COC(=O)C1=C(C)NC(C)=C(C(=O)OCCN2CCN(C(c3ccccc3)c3ccccc3)CC2)C1c1cccc([N+](=O)[O-])c1.Cl (stereo unspecified) [manidipine hydrochloride] | 1540 |
| Nc1nc(O)c2ncn(COC(CO)CO)c2n1 [ganciclovir] | 2950 |
| CC(C)(C)NC(=O)[C@H]1CC[C@H]2[C@@H]3CC[C@H]4NC(=O)C=C[C@]4(C)[C@H]3CC[C@]12C [finasteride] | 2080 |
| O=C1NC(=O)C(c2ccccc2)(c2ccccc2)N1 [phenytoin] | 2510 |
| CC1(C)S[C@@H]2[C@H](NC(=O)COc3ccccc3)C(=O)N2[C@H]1C(=O)O [penicillin V] | 1470 |
| COc1cc(C(=O)NS(=O)(=O)c2ccccc2C)ccc1Cc1cn(C)c2ccc(NC(=O)OC3CCCC3)cc12 [zafirlukast] | 0 |
| CC(=O)Nc1cccc(-n2c(=O)n(C3CC3)c(=O)c3c(Nc4ccc(I)cc4F)n(C)c(=O)c(C)c32)c1 [trametinib] | 2980 |
| CO/N=C(\C(=O)N[C@@H]1C(=O)N2C(C(=O)[O-])=C(COC(N)=O)CS[C@H]12)c1ccco1.[Na+] [cefuroxime sodium] | 2610 |
| COC(=O)[C@H](c1ccccc1Cl)N1CCc2sccc2C1 [clopidogrel] | 2110 |
| CCOc1cc(N)c(Cl)cc1C(=O)NCC1CN(Cc2ccc(F)cc2)CCO1 (stereo unspecified) [mosapride] | 2610 |
| CC[C@H](Nc1ncnc2[nH]cnc12)c1nc2cccc(F)c2c(=O)n1-c1ccccc1 [idelalisib] | 3590 |
| CNC[C@H](O)c1ccc(O)c(O)c1 [epinephrine] | 3270 |
| C[C@@](Cc1ccc(O)c(O)c1)(NN)C(=O)O [S-carbidopa] | 3900 |
| CN(C/C=C/C#CC(C)(C)C)Cc1cccc2ccccc12 [terbinafine] | 4560 |
| Clc1cc(Cl)c(OCC#CI)cc1Cl [haloprogin] | 2180 |
| CC(=O)Oc1ccc(C(c2ccc(OC(C)=O)cc2)c2ccccn2)cc1 [bisacodyl] | 2870 |
| N#Cc1ccc(C(c2ccc(C#N)cc2)n2cncn2)cc1 [letrozole] | 4830 |
| O=C(CCCN1CC=C(n2c(O)nc3ccccc32)CC1)c1ccc(F)cc1 [droperidol] | 2120 |
| CC1=NS(=O)(=O)c2cc(Cl)ccc2N1 [diazoxide] | 3260 |
| Cc1ccc(-c2ncc(Cl)cc2-c2ccc(S(C)(=O)=O)cc2)cn1 [etoricoxib] | 3660 |
| CC(C)NCC(O)COc1cccc2[nH]ccc12 (stereo unspecified) [pindolol] | 4670 |
| COc1c2occc2cc2ccc(=O)oc12 [methoxsalen] | 4190 |
| Cc1ccc(N(C=C2NCCN2)c2cccc(O)c2)cc1 [phentolamine] | 2960 |
| O=C1CCc2ccc(OCCCCN3CCN(c4cccc(Cl)c4Cl)CC3)cc2N1 [aripiprazole] | 3030 |
| C[C@@H](Oc1cc(-c2cnn(C3CCNCC3)c2)cnc1N)c1c(Cl)ccc(F)c1Cl [crizotinib] | 284 |

| SMILES | mean motility score |
| --- | --- |
| CN1Cc2c(N)cccc2C(c2ccccc2)C1 (stereo unspecified) [nomifensine] | 2230 |
| CC(C)(C)c1ccc(C(O)CCCN2CCC(C(O)(c3ccccc3)c3ccccc3)CC2)cc1 (stereo unspecified) [terfenadine] | 1 |
| CN(C(=O)CN(CCO)CC(=O)N(C)C(C)(C)Cc1ccccc1)C(C)(C)Cc1ccccc1 [oxethazaine] | 184 |
| CC1(C)NC(=O)N(c2ccc([N+](=O)[O-])c(C(F)(F)F)c2)C1=O [nilutamide] | 1900 |
| COc1ccccc1N1CCN(CCCNc2cc(=O)n(C)c(=O)n2C)CC1 [urapidil] | 2810 |
| Cc1nc2ccc(CN(C)c3ccc(C(=O)N[C@@H](CCC(=O)O)C(=O)O)s3)cc2c(=O)[nH]1 [raltitrexed] | 3030 |
| Cc1c(C(=O)NN2CCCCC2)nn(-c2ccc(Cl)cc2Cl)c1-c1ccc(Cl)cc1 [rimonabant] | 2060 |
| Cl.Fc1ccc([C@@H]2CCNC[C@H]2COc2ccc3c(c2)OCO3)cc1 [paroxetine hydrochloride] | 1300 |
| CC1CCc2c(N3CCC(O)CC3)c(F)cc3c(=O)c(C(=O)O)cn1c23 (stereo unspecified) [nadifloxacin] | 2660 |
| CC(=O)Oc1cc(C(C)C)c(OCCN(C)C)cc1C.Cl [moxisylyte hydrochloride] | 1780 |
| CCCc1nc(C)c2c(=O)nc(-c3cc(S(=O)(=O)N4CCN(CC)CC4)ccc3OCC)[nH]n12 [vardenafil] | 2160 |
| CC/C=C\C/C=C\C/C=C\C/C=C\C/C=C\C/C=C\CCC(=O)O [doconexent] | 4100 |
| NNCCc1ccccc1 [phenelzine] | 3810 |
| CCn1nc(C(=O)O)c(=O)c2cc3c(cc21)OCO3 [cinoxacin] | 1110 |
| CN(C)CCCN1c2ccccc2Sc2ccc(Cl)cc21 [chlorpromazine] | 0 |
| CCCN[C@H]1CCc2nc(N)sc2C1.Cl.Cl [pramipexole dihydrochloride] | 3620 |
| CN1CCN(C2=Nc3cc(Cl)ccc3Nc3ccccc32)CC1 [clozapine] | 2870 |
| CNC(=O)c1ccccc1Sc1ccc2c(/C=C/c3ccccn3)n[nH]c2c1 [axitinib] | 2490 |
| Cc1nc(Nc2ncc(C(=O)Nc3c(C)cccc3Cl)s2)cc(N2CCN(CCO)CC2)n1 [dasatinib] | 1190 |
| Cc1ccc(C(=O)Nc2ccc(CN3CCN(C)CC3)c(C(F)(F)F)c2)cc1C#Cc1cnc2cccnn12 [ponatinib] | 1760 |
| CCN(CC)C(C)CN1c2ccccc2Sc2ccccc21.Cl (stereo unspecified) [ethopropazine hydrochloride] | 114 |
| O=c1oc2ccccc2c(O)c1Cc1c(O)c2ccccc2oc1=O [dicumarol] | 0 |
| COc1cc2nccc(Oc3ccc(NC(=O)C4(C(=O)Nc5ccc(F)cc5)CC4)cc3)c2cc1OC [cabozantinib] | 3950 |
| CCOC(=O)n1ccn(C)c1=S [carbimazole] | 1610 |

From the supplement of paper PMC10503962
